Bioassay records as filed in PubChem.
The entries come from a sample that favours hits as a whole.
DUX4 inh = inhibitors of DUX4-driven ZSCAN4 reporter expression, primary screen, 293T cells, Gaussia and Italica luciferase; 293T-iDUX4 ZSCAN4-Gaussia luciferase reporter, 24 h; hits give low values; activity change, negative = inhibition, % (concentration not given with the values); 37,000 compounds, 0.8% hits;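 active = mean inhibition of at least 10% in the main channel, exceeding the control channel by a set limit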;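 also: 0% = median of neutral control wells and -100% = median of positive control wells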
An asterisk follows results filed as active; ! = a repeat was not active.

SMILES	DUX4 inh
O=C(C[C@@H]1C[C@H]2c3cc(NC(=O)Cc4ccncc4)ccc3O[C@H]2[C@@H](CO)O1)NCc1ccc(-c2ccccc2)cc1	-31*
COCCNC(=O)C[C@@H]1C[C@H]2c3cc(NC(=O)Nc4ccccc4F)ccc3O[C@H]2[C@H](CO)O1	-6
CNC[C@H]1Oc2ccc(NC(=O)NC3CCCCC3)cc2CC(=O)N([C@H](C)CO)C[C@@H]1C	-4
O=C(c1cccnc1)N1CC[C@@H]2[C@H]1c1cc(C#Cc3cccnc3)ccc1N[C@@H]2CO	-18*
O=C(Nc1cc(F)ccc1F)N[C@H]1CC[C@@H](CC(=O)N2CCc3ccccc3C2)O[C@H]1CO	-9
CCCNC(=O)[C@@H]1[C@@H](CO)[C@@H]2Cn3c(ccc(-c4ccc(OC)cc4)c3=O)[C@H]1N2CC	-1
O=C(c1ccc(F)cc1)N1CC[C@@H]2[C@H](CO)Nc3ccc(C#Cc4ccc(F)cc4)cc3[C@@H]21	-20*
CCCN(C)C[C@@H]1OCc2cnnn2CCCC(=O)N([C@@H](C)CO)C[C@@H]1C	2
O=S(=O)(c1cccs1)N1CCCCN2[C@@H](CO)[C@H](c3ccc(Br)cc3)[C@@H]2C1	-14*
C[C@@H]1CN([C@@H](C)CO)C(=O)c2ccccc2-c2ccccc2CO[C@@H]1CN(C)Cc1ccc(Cl)c(Cl)c1	-31*
Cc1cccc(-c2ccc(C3[C@@H]4CN(Cc5cccnc5)C[C@H]3N4)cc2)c1 (stereo partly drawn)	20
CN(C)C(=O)c1cccc(-c2ccc(C3[C@@H]4CN(Cc5ccccc5F)C[C@H]3N4)cc2)c1 (stereo partly drawn)	-18*!
COc1cc(CN2CC3(CCN(C(=O)Nc4cccc(F)c4)CC3)c3c(n(C)c4cc(OC)ccc34)[C@H]2CO)cc(OC)c1	-37*
CCNC(=O)[C@H]1[C@H](CO)[C@H]2Cn3c(ccc(-c4ccc(F)cc4)c3=O)[C@@H]1N2C(=O)c1ccccn1	-1
CCC(=O)N1[C@@H](CO)[C@@H](c2ccccc2)C12CN(C(=O)NC1CCCC1)C2	-1
C[C@@H]1CN([C@@H](C)CO)S(=O)(=O)c2ccc(-c3ccc(C#N)cc3)cc2O[C@H]1CN(C)C(=O)C1CC1	-5
Cc1ccccc1S(=O)(=O)N1CC[C@@H]2[C@@H](CO)N(C)c3ccc(Br)cc3[C@@H]21	-23*
COc1ccc(S(=O)(=O)Nc2ccc3c(c2)CC(=O)N([C@H](C)CO)C[C@@H](C)[C@@H](CN(C)S(=O)(=O)c2cn(C)cn2)O3)cc1	0
OC[C@@H]1[C@@H](c2ccc(-c3cccc(F)c3)cc2)[C@@H]2CN(Cc3cncnc3)CCCCN12	27
CO[C@@H]1CN(C)C(=O)c2cc(NC(=O)CC(F)(F)F)ccc2OC[C@@H](C)N(S(=O)(=O)c2cn(C)cn2)C[C@@H]1C	8
CC(C)c1cn(CC[C@@H]2CC[C@H](NC(=O)Nc3cc(Cl)cc(Cl)c3)[C@H](CO)O2)nn1	7
COCC(=O)N1CC(=O)N2[C@H](C1)[C@@H](c1ccc(C#CCc3ccccc3)cc1)[C@@H]2CO	-4
O=C(C1CCOCC1)N1C[C@@H]2N[C@H](C1)C2c1ccc(-c2cccc(F)c2)cc1 (stereo partly drawn)	-8
COc1ccc2c3c(n(C)c2c1)[C@@H](CO)N(C)CC31CN(C(=O)Nc2cccc(F)c2)C1	10
O=C(Nc1ccccc1F)N1CCCCN2[C@H](CO)[C@@H](c3ccc(C#Cc4cccnc4)cc3)[C@H]2C1	-3
SMILES	DUX4 inh
Cc1ccccc1S(=O)(=O)N1CCCCN2[C@H](CO)[C@@H](c3ccc(-c4cccnc4)cc3)[C@H]2C1	-5
O=C(c1cccc(F)c1)N1CC[C@@H]2[C@H](CO)Nc3ccc(C#CC4CC4)cc3[C@@H]21	6
CCC(=O)N1[C@@H]2Cn3c(ccc(C4=CCCC4)c3=O)[C@H]1[C@@H](C(=O)N[C@H](C)c1ccccc1)[C@@H]2CO	3
CO[C@H](CN(C)C(=O)c1cnccn1)[C@H](C)CN([C@H](C)CO)S(=O)(=O)c1ccc(Cl)cc1	2
C/C=C/c1ccc2c(c1)O[C@H](CN(C)CC1CCOCC1)[C@@H](C)CN([C@@H](C)CO)S2(=O)=O	-2
CN(C)CCCNC(=O)C[C@H]1CC[C@@H]2[C@H](COc3ccc(NC(=O)NC4CCCC4)cc3C(=O)N2C)O1	1
O=C(Cc1ccccc1)N1CC[C@@H]2[C@H](CO)Nc3ccc(C#Cc4cccc(F)c4)cc3[C@@H]21	-19*
COc1ccc(S(=O)(=O)N2CCCCN3[C@H](C2)[C@H](c2ccc(C#CC(C)C)cc2)[C@@H]3CO)cc1	8
COc1cccc(NC(=O)N(C)C[C@H]2Oc3cc(-c4cccc(C(=O)N(C)C)c4)ccc3S(=O)(=O)N([C@@H](C)CO)C[C@H]2C)c1	0
COCC(=O)N1CCC2(CC1)CN(Cc1ccccc1Cl)[C@H](CO)c1[nH]c3cc(OC)ccc3c12	0
COCC(=O)N1C[C@H]2[C@@H](c3ccccc31)[C@H](CO)N2Cc1ccccc1	2
Cc1cccc(S(=O)(=O)N2CCCCN3[C@@H](CO)[C@H](c4ccc(-c5ccncc5)cc4)[C@@H]3C2)c1	-5
C[C@@H](NC(=O)C[C@H]1C=C[C@H](NC(=O)c2cccnc2)[C@H](CO)O1)c1ccccc1	-2
COc1ccc(S(=O)(=O)N(C)C[C@@H]2Oc3ccc(NC(=O)CCCCCC(=O)Nc4ccccc4N)cc3C(=O)N([C@H](C)CO)C[C@@H]2C)cc1	-3
OC[C@H]1[C@H](c2ccc(-c3cccc(F)c3)cc2)[C@@H]2CN(CCC(F)(F)F)CCCCN12	-47*
O=C(Cc1ccccc1)N1CC2(C1)[C@@H](c1ccccc1)[C@@H](CO)N2C(=O)c1cccnc1	-6
C/C=C/c1ccc2c(c1)O[C@@H](CN(C)C(=O)C1CCCCC1)[C@H](C)CN([C@H](C)CO)S2(=O)=O	2
C[C@@H]1CN([C@@H](C)CO)C(=O)c2ccccc2-c2ccccc2CO[C@@H]1CN(C)Cc1ccc(O)cc1	0
COc1ccccc1S(=O)(=O)N1C[C@@H]2N[C@H](C1)C2c1ccc(-c2ccncc2)cc1 (stereo partly drawn)	-5
CN(C)C(=O)c1ccc(-c2ccc([C@@H]3[C@@H](CO)N4CCCCN(CCC(F)(F)F)C[C@H]34)cc2)cc1	7
COc1ccccc1CN1CC[C@@H]2[C@H](CO)Nc3ccc(C#Cc4ccccc4)cc3[C@@H]21	-8
OC[C@H]1[C@@H](c2ccc(-c3cccc(F)c3)cc2)[C@H]2CN(Cc3cncnc3)CCCCN21	5
COc1ccc(NC(=O)N(C)C[C@@H]2OCCCC[C@H](C)Oc3ccc(NS(=O)(=O)c4cccs4)cc3C(=O)N([C@H](C)CO)C[C@H]2C)cc1	-1
CS(=O)(=O)Nc1ccc2c(c1)[C@H]1C[C@H](CC(=O)NCCc3ccccc3)O[C@H](CO)[C@H]1O2	5
Cc1ccc(S(=O)(=O)N2CC[C@@H]3[C@H](CO)Nc4ccc(Br)cc4[C@@H]32)cc1	9
Cc1ccccc1S(=O)(=O)N1CCCCN2[C@@H](CO)[C@H](c3ccc(-c4cccc(F)c4)cc3)[C@@H]2C1	-47*
CN(C)C(=O)c1cc2c(c(-c3cccc(-c4ccc(F)cc4)c3)n1)[C@@H](CCO)N([S@](=O)C(C)(C)C)C2	-4
O=C(c1ccncc1)N1C[C@H]2[C@@H](c3ccccc31)[C@@H](CO)N2C(=O)c1ccncc1	-4
